Measurements taken from PubChem BioAssay AID1159580 (chemical genetic matrix, 2015).
Where “and” joins values, the source holds several entries; their conditions need not be identical. Equal entries are not always repeated. In all, about 5,500 compounds went through this assay and about 2,000 (36%) were called active. Not shown: some 18% with an inconclusive outcome. Cut-off read from the data, not from the text of the source: active = normalized growth mostly below about 0.91 (no sharp cut-off); inconclusive = no clear call, values can overlap the other calls; inactive = mostly above about 0.92. The list shows a part of the results.

Assay: chemical genetic growth profiling, strain panel (AID 1159580);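 note: tested at 20 µM; growth read once vehicle control cultures reached saturation at 30 °C; 1 = growth at the plate median or of vehicle wells; lower values mean less growth of the strain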
Conditions: growth OD
[1] = S. cerevisiae deletion strains, locus YAL040C, strain CLN3, hits give low values
[2] = S. cerevisiae deletion strains, locus YER002W, strain NOP16, hits give low values
[3] = S. cerevisiae deletion strains, locus YMR307W, strain GAS1, hits give low values
[4] = S. cerevisiae deletion strains, locus YNL175C, strain NOP13, hits give low values
[5] = S. cerevisiae deletion strains, locus YNL197C, strain WHI3, hits give low values
[6] = S. cerevisiae deletion strains, locus YNL224C, strain SQS1, hits give low values
[7] = S. cerevisiae deletion strains, locus YNL322C, strain KRE1, hits give low values
[8] = S. cerevisiae deletion strains, locus YOR083W, strain WHI5 (second series), hits give low values
[9] = S. cerevisiae deletion strains, locus YPL241C, strain CIN2, hits give low values

Measured: normalized growth

COc1ccc(NC(=O)c2ccc(-c3ccc(-c4noc(C)n4)cc3C)cc2)cc1N1CCN(C)CC1
inactive: [1] 1.05 | S. cerevisiae deletion strains, locus YCL061C, strain MRC1 (second series), hits give low values 0.982 | S. cerevisiae deletion strains, locus YDR363W, strain ESC2, hits give low values 0.959 | [2] 1.01 | S. cerevisiae deletion strains, locus YJR075W, strain HOC1, hits give low values 0.974 | [3] 0.933 | S. cerevisiae deletion strains, locus YNL153C, strain GIM3, hits give low values 0.946 | [4] 1.02 | [5] 1.04 | [6] 1.01 | [7] 0.965 | [8] 0.939 | [9] 0.994

CC(=O)NCCc1c[nH]c2ccc(O)cc12
inactive: [1] 1 | S. cerevisiae deletion strains, locus YBR021W, strain FUR4, hits give low values 1.03 | S. cerevisiae deletion strains, locus YBR229C, strain ROT2, hits give low values 0.96 | S. cerevisiae deletion strains, locus YCL029C, strain bik1, hits give low values 0.98 | S. cerevisiae deletion strains, locus YDL035C, strain GPR1, hits give low values 1.01 | S. cerevisiae deletion strains, locus YDL074C, strain BRE1, hits give low values 0.953 | S. cerevisiae deletion strains, locus YDL101C, strain DUN1, hits give low values 0.977 | S. cerevisiae deletion strains, locus YDL134C, strain PPH21, hits give low values 0.993 | S. cerevisiae deletion strains, locus YDL185W, strain tfp1, hits give low values 0.983 | S. cerevisiae deletion strains, locus YDL192W, strain arf1, hits give low values 0.982 | S. cerevisiae deletion strains, locus YDR101C, strain arx1, hits give low values 0.929 | S. cerevisiae deletion strains, locus YDR150W, strain NUM1, hits give low values 1.01 | S. cerevisiae deletion strains, locus YDR162C, strain NBP2, hits give low values 0.999 | S. cerevisiae deletion strains, locus YDR318W, strain mcm21, hits give low values 0.992 | S. cerevisiae deletion strains, locus YDR388W, hits give low values 0.991 | S. cerevisiae deletion strains, locus YDR502C, strain sam2, hits give low values 0.985 | S. cerevisiae deletion strains, locus YEL061C, strain CIN8, hits give low values 0.984 | [2] 0.993 | S. cerevisiae deletion strains, locus YER110C, hits give low values 0.986 | S. cerevisiae deletion strains, locus YER155C, strain BEM2, hits give low values 0.998 | S. cerevisiae deletion strains, locus YER167W, strain BCK2, hits give low values 0.992 | S. cerevisiae deletion strains, locus YGL078C, strain dbp3, hits give low values 0.999 | S. cerevisiae deletion strains, locus YGL086W, strain mad1, hits give low values 0.962 | S. cerevisiae deletion strains, locus YGL248W, strain PDE1, hits give low values 0.98 | S. cerevisiae deletion strains, locus YGR078C, strain PAC10, hits give low values 1.01 | S. cerevisiae deletion strains, locus YGR135W, strain pre9, hits give low values 1.06 | S. cerevisiae deletion strains, locus YGR252W, strain gcn5, hits give low values 1.05 | S. cerevisiae deletion strains, locus YHR030C, strain SLT2, hits give low values 0.997 | S. cerevisiae deletion strains, locus YHR079C, strain IRE1 (second series), hits give low values 0.992 | S. cerevisiae deletion strains, locus YHR094C, strain hxt1, hits give low values 0.991 | S. cerevisiae deletion strains, locus YHR129C, strain ARP1, hits give low values 0.993 | S. cerevisiae deletion strains, locus YHR200W, strain rpn10, hits give low values 0.989 | S. cerevisiae deletion strains, locus YIL066C, strain RNR3, hits give low values 0.956 | S. cerevisiae deletion strains, locus YIL073C, strain SPO22, hits give low values 0.989 | S. cerevisiae deletion strains, locus YIL125W, strain kgd1, hits give low values 0.988 | S. cerevisiae deletion strains, locus YIR030C, strain dcg1, hits give low values 0.997 | S. cerevisiae deletion strains, locus YJL095W, strain BCK1, hits give low values 0.982 | S. cerevisiae deletion strains, locus YJL134W, strain LCB3, hits give low values 0.992 | S. cerevisiae deletion strains, locus YJL168C, strain set2, hits give low values 0.995 | S. cerevisiae deletion strains, locus YJL187C, strain SWE1 (second series), hits give low values 0.95 | S. cerevisiae deletion strains, locus YJR043C, strain POL32, hits give low values 0.99 | S. cerevisiae deletion strains, locus YKL009W, strain mrt4, hits give low values 0.978 | S. cerevisiae deletion strains, locus YKL068W, hits give low values 0.986 | S. cerevisiae deletion strains, locus YKL085W, strain MDH1 (second series), hits give low values 0.982 | S. cerevisiae deletion strains, locus YKL085W, strain MDH1, hits give low values 0.982 | S. cerevisiae deletion strains, locus YKL190W, strain CNB1, hits give low values 0.993 | S. cerevisiae deletion strains, locus YKR001C, strain vps1, hits give low values 0.978 | S. cerevisiae deletion strains, locus YLR039C, strain RIC1, hits give low values 0.95 | S. cerevisiae deletion strains, locus YLR058C, strain SHM2, hits give low values 0.982 | S. cerevisiae deletion strains, locus YLR102C, strain apc9, hits give low values 0.999 | S. cerevisiae deletion strains, locus YLR262C, strain YPT6, hits give low values 0.967 | S. cerevisiae deletion strains, locus YLR268W, strain sec22, hits give low values 0.983 | S. cerevisiae deletion strains, locus YLR330W, strain CHS5, hits give low values 0.989 | S. cerevisiae deletion strains, locus YLR342W, strain FKS1 (second series), hits give low values 1.07 | S. cerevisiae deletion strains, locus YLR371W, strain rom2, hits give low values 1.02 | S. cerevisiae deletion strains, locus YLR418C, strain cdc73, hits give low values 1.05 | S. cerevisiae deletion strains, locus YML016C, strain PPZ1, hits give low values 0.992 | S. cerevisiae deletion strains, locus YML032C, strain rad52, hits give low values 0.978 | S. cerevisiae deletion strains, locus YML124C, strain tub3, hits give low values 0.995 | S. cerevisiae deletion strains, locus YMR078C, strain ctf18, hits give low values 0.99 | S. cerevisiae deletion strains, locus YMR223W, strain ubp8, hits give low values 1.03 | S. cerevisiae deletion strains, locus YMR263W, strain SAP30, hits give low values 1 and 0.976 | [3] 1.05 | S. cerevisiae deletion strains, locus YNL067W, strain RPL9B, hits give low values 0.959 | S. cerevisiae deletion strains, locus YNL128W, strain TEP1, hits give low values 1.01 | [4] 1.01 | [5] 1.01 | [6] 1.02 | S. cerevisiae deletion strains, locus YNL233W, strain BNI4, hits give low values 0.966 | S. cerevisiae deletion strains, locus YNL250W, strain rad50, hits give low values 0.967 | S. cerevisiae deletion strains, locus YNL271C, strain bni1, hits give low values 0.982 | S. cerevisiae deletion strains, locus YNL298W, strain CLA4, hits give low values 1 | S. cerevisiae deletion strains, locus YNL307C, strain MCK1, hits give low values 0.987 | [7] 1.02 and 0.994 | S. cerevisiae deletion strains, locus YNR052C, strain pop2, hits give low values 0.996 | S. cerevisiae deletion strains, locus YOL006C, strain TOP1, hits give low values 0.933 | S. cerevisiae deletion strains, locus YOL012C, strain htz1 1.04 | S. cerevisiae deletion strains, locus YOL147C, strain pex11, hits give low values 0.993 | S. cerevisiae deletion strains, locus YOR061W, strain CKA2, hits give low values 0.963 | S. cerevisiae deletion strains, locus YOR069W, strain VPS5, hits give low values 0.997 | [8] 1.01 | S. cerevisiae deletion strains, locus YOR136W, strain idh2, hits give low values 0.989 | S. cerevisiae deletion strains, locus YOR144C, strain elg1, hits give low values 0.994 | S. cerevisiae deletion strains, locus YOR184W, strain ser1, hits give low values 1 | S. cerevisiae deletion strains, locus YOR316C, strain cot1, hits give low values 0.986 | [9] 1.01 and 0.993 | S. cerevisiae deletion strains, locus YPR119W, strain clb2, hits give low values 0.988 | S. cerevisiae deletion strains, locus YPR141C, strain kar3, hits give low values 0.981 | S. cerevisiae deletion strains, locus YPR163C, strain tif3, hits give low values 0.986 | S. cerevisiae deletion strains, locus YPR167C, strain met16, hits give low values 0.992 | S. cerevisiae deletion strains, strain wtn01, hits give low values 1 | S. cerevisiae strains, strain wild type, hits give low values 0.987
